Assay results from PubChem BioAssay AID1789 (The Scripps Research Institute Molecular Screening Center, 2009).
Among all 290,000 compounds or so, about 2,700 (0.93%) were called active.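 The calls were made as follows: active = inhibition above the screen-wide mean plus 3 SD, computed separately per campaign (cut at about 16% in these data); inactive = the rest.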 Many of the other results were omitted from the sample, so actives are more common in it than they were.

Each molecule was assayed on Heat shock protein HSP 90 (rabbit reticulocyte lysate; luciferase refolding) (assay: inhibitors of HSP90 chaperone activity – cell lysate, luminescence, primary screen (AID 1789;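 also: 0% = DMSO wells and 100% = 60 µM geldanamycin wells; inhibitors lower the luminescence because luciferase stays unfolded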)). Conditions: 3 h, at 5.6 µM, stronger effect = higher value.

SMILES | inhibition
O=c1c2ccccc2nc(/C=C/c2ccco2)n1-c1ccccc1O | 19.4% (active)
CC(C)CN1CCN(Cc2ccccc2C(F)(F)F)CC1CCO (stereo not given) | -3.13% (inactive)
Cc1nc2ccc(N3CCN(C)CC3)cc2nc1C | 1.77% (inactive)
O=c1c2ccccc2nc(-c2ccco2)n1-c1ccc(Br)cn1 | -1.12% (inactive)
O=c1c2ccccc2nc(/C=C/c2ccc(F)cc2)n1-c1ccccc1O | -2.14% (inactive)
CN(c1ccccc1)c1ccc([N+](=O)[O-])c2nonc12 | 3.91% (inactive)
CC1=CC(=Cc2sc3ccccc3[n+]2C)C=C(C)O1 | 0.85% (inactive)
O=C(NC(c1ccc(Cl)cc1)P(=O)(Oc1ccccc1)Oc1ccccc1)OCc1ccccc1 (stereo not given) | 1.96% (inactive)
CN1CCN(c2cc(N3CCNCC3)ccc2[N+](=O)[O-])CC1 | -3.02% (inactive)
COc1cccc(-c2nc3ccc(N4CCN(C)CC4)cc3[nH]2)c1 | 60.8% (active)
